Results as given in PubChem BioAssay (NCI).
This is part of a sample that, as a whole, favours compounds with a hit. Of some 83,000 tested, about 20% had one in any assay.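 How to read the values: 0–100, growth inhibition (40 = 60% inhibited); 0, no net growth; -100 to 0, cell death (-40 = 40% of starting cells died; -100 = all dead).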 The source made the active and inactive calls. How the source made its calls: active means growth percent below 10; inactive means the rest.

Test system: NCI-H226 lung
Assay: NCI-60 one-dose screen, 48 h (100 = growth as untreated, 0 = no growth, -100 = all killed)
Details: 10 µM unless noted

**Q.** How did the growth turn out when `CCC1CCc2nc3sc(C(=O)Nc4ccccc4F)c(N)c3cc2C1` (centres undefined) was run?
**A.** 89.8% (inactive)

**Q.** Which growth does the source give for `Cc1nn(-c2ccc(Cl)cc2)c(=O)n1CCOc1ccccc1Cl` here?
**A.** 103% (inactive)

**Q.** How did the growth turn out when `COc1cc(/C=C2\CCCC3=C2NC(C)=NC3c2cc(OC)c(OC)c(OC)c2)cc(OC)c1OC` (centres undefined) was run?
**A.** 37.7% (inactive)

**Q.** With `c1ccc([P+](CCC[P+](c2ccccc2)(c2ccccc2)c2ccccc2)(c2ccccc2)c2ccccc2)cc1` as the compound, how does the growth read?
**A.** 101% (inactive)

**Q.** For `CC1=C(C#N)C(C)(C)C(C#N)=C(C)N1`, which growth is on record?
**A.** 105% (inactive)

**Q.** Which growth does the source give for `COc1cc(C(=O)OCCCCCCCCCCC[P+](c2ccccc2)(c2ccccc2)c2ccccc2)ccc1O` here?
**A.** 27.9% (inactive)

**Q.** `Nc1c(C(=O)Nc2ccccc2)sc2nc3c(cc12)CCCCC3` was tested. Which growth did it give?
**A.** 27.3% (inactive)

**Q.** How did the growth turn out when `COc1cccc(C2CC(=O)Nc3c2c(C)nn3-c2nc3ccccc3[nH]2)c1OC` (centres undefined) was run?
**A.** 55.1% (inactive)

**Q.** For `COc1cc(C(=O)/C=C/c2cc(C(=O)c3cc(OC)c(OC)c(OC)c3)ccc2OC)ccc1N`, which growth is on record?
**A.** -38.7% (active)

**Q.** With `COc1ccc(NC(=O)c2cc3ccccc3nc2Nc2cc(OC)c(OC)c(OC)c2)cc1` as the compound, how does the growth read?
**A.** 54.5% (inactive)

**Q.** How did the growth turn out when `O=S(=O)(O)CCl` was run?
**A.** 106% (inactive)

**Q.** How did the growth turn out when `O=C(CN1CCOCC1)Nc1ccc(-c2nc3ccccc3s2)cc1` was run?
**A.** 95% (inactive)

**Q.** `COc1cc(/C=C\c2cc(OC)c(OC)c(OC)c2)cc(N/C=C\C(=O)c2c[nH]c3ccccc23)c1OC` was tested. Which growth did it give?
**A.** 65.5% (inactive)

**Q.** How did the growth turn out when `CC(C)C[C@H](NC(=O)[C@@H](Cc1ccccc1)n1ccc(Nc2ccccc2)cc1=O)B(O)O` was run?
**A.** -72% (active)
